PubChem BioAssay
Active and inactive are the calls of the source.

Key:
[1] = binders of probe aFSTL3 on microarray, primary screen, stem cell growth factor project, biochemical, small-molecule microarray, fluorescence 635/667 (AID 1064); settings: higher = more signal;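 note: measures binding of the biotinylated anti-FSTL3 antibody to printed compounds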
[2] = binders from COS7 lysate, DM2A8 probe, primary screen, torsin A project, cell lysate, small-molecule microarray, fluorescence 635/667 (AID 1065); settings: higher = more signal, COS7 lysate expressing mutant human TOR1A
[3] = binders of probe aFGF2 on microarray, primary screen, stem cell growth factor project, biochemical, small-molecule microarray, fluorescence 635/667 (AID 1067); settings: higher = more signal;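 note: measures binding of biotinylated aFGF2 protein to printed compounds on slides; z-score merges feature fluorescence and signal-to-noise across triplicate slides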
[4] = binders of probe aFGF10 on microarray, primary screen, stem cell growth factor project, biochemical, small-molecule microarray, fluorescence 635/667 (AID 1071); settings: higher = more signal;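 note: score merges 667 nm spot intensity and signal to noise from triplicate slides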
[5] = biological target: Neurogenic locus notch homolog protein 2 (Homo sapiens) (UniProt Q04721); assay: Notch2 binders on small-molecule microarrays, primary screen, biochemical, small-molecule microarray, 635 nm fluorescence, stem cell growth factors (AID 1073); settings: Notch2 binding, higher = more signal
[6] = biological target: Pro-neuregulin-1, membrane-bound isoform (Homo sapiens) (UniProt Q02297); assay: NRG1 binders on small-molecule microarrays, primary screen, psychiatric disease protein project, biochemical, small-molecule microarray, fluorescence 635/667 (AID 1075); settings: NRG1 binding, 635 nm fluorescence, higher = more signal;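 note: score combines 667 nm spot fluorescence with signal to noise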
[7] = test system: Neuregulin-1 EGF-like domain; assay: binders of neuregulin-1 EGF-like domain, primary screen, biochemical, small-molecule microarray, 635 nm fluorescence (AID 1081); settings: small-molecule microarray binding, higher = more signal;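 note: binding of the protein to compounds printed on small-molecule microarray slides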
[8] = FRG1 promoter luciferase signal modulators, primary screen, FRG1 inhibition for FSHD, cell-based, C2C12 myotubes, firefly/Renilla luciferase, luminescence (AID 1084); settings: higher = more signal, called active from +8 up or from −8 down
[9] = binders of probe aFST on microarray, primary screen, stem cell growth factor project, biochemical, small-molecule microarray, fluorescence 635/667 (AID 1086); settings: higher = more signal;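 note: score merges 667 nm fluorescence with signal-to-noise of each printed compound spot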
[10] = binders of probe aHhip on microarray, primary screen, stem cell growth factor project, biochemical, small-molecule microarray, fluorescence 635/667 (AID 1087); settings: higher = more signal;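 note: score merges spot fluorescence at 667nm with spot signal to noise ratio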

Sequence of Pro-neuregulin-1, membrane-bound isoform (Homo sapiens) (Q02297 whole entry, looked up, the tested form may be a part, canonical isoform): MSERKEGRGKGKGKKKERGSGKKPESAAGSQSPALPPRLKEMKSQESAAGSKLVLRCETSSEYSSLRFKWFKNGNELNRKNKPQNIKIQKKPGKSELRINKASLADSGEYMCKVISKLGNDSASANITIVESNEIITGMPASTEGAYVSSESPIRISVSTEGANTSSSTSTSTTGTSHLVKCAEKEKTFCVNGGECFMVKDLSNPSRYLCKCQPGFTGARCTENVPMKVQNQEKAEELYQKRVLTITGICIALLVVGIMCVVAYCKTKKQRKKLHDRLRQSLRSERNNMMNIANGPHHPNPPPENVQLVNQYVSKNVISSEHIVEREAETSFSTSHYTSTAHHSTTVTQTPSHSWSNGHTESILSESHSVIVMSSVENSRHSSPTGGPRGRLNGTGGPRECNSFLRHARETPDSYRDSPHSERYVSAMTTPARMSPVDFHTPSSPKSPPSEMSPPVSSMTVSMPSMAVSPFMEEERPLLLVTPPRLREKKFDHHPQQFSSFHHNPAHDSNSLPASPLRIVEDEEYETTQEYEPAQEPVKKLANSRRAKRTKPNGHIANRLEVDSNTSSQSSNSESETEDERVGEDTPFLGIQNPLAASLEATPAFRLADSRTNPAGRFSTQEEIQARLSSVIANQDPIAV
Sequence of Neurogenic locus notch homolog protein 2 (Homo sapiens) (Q04721 whole entry, looked up, canonical isoform): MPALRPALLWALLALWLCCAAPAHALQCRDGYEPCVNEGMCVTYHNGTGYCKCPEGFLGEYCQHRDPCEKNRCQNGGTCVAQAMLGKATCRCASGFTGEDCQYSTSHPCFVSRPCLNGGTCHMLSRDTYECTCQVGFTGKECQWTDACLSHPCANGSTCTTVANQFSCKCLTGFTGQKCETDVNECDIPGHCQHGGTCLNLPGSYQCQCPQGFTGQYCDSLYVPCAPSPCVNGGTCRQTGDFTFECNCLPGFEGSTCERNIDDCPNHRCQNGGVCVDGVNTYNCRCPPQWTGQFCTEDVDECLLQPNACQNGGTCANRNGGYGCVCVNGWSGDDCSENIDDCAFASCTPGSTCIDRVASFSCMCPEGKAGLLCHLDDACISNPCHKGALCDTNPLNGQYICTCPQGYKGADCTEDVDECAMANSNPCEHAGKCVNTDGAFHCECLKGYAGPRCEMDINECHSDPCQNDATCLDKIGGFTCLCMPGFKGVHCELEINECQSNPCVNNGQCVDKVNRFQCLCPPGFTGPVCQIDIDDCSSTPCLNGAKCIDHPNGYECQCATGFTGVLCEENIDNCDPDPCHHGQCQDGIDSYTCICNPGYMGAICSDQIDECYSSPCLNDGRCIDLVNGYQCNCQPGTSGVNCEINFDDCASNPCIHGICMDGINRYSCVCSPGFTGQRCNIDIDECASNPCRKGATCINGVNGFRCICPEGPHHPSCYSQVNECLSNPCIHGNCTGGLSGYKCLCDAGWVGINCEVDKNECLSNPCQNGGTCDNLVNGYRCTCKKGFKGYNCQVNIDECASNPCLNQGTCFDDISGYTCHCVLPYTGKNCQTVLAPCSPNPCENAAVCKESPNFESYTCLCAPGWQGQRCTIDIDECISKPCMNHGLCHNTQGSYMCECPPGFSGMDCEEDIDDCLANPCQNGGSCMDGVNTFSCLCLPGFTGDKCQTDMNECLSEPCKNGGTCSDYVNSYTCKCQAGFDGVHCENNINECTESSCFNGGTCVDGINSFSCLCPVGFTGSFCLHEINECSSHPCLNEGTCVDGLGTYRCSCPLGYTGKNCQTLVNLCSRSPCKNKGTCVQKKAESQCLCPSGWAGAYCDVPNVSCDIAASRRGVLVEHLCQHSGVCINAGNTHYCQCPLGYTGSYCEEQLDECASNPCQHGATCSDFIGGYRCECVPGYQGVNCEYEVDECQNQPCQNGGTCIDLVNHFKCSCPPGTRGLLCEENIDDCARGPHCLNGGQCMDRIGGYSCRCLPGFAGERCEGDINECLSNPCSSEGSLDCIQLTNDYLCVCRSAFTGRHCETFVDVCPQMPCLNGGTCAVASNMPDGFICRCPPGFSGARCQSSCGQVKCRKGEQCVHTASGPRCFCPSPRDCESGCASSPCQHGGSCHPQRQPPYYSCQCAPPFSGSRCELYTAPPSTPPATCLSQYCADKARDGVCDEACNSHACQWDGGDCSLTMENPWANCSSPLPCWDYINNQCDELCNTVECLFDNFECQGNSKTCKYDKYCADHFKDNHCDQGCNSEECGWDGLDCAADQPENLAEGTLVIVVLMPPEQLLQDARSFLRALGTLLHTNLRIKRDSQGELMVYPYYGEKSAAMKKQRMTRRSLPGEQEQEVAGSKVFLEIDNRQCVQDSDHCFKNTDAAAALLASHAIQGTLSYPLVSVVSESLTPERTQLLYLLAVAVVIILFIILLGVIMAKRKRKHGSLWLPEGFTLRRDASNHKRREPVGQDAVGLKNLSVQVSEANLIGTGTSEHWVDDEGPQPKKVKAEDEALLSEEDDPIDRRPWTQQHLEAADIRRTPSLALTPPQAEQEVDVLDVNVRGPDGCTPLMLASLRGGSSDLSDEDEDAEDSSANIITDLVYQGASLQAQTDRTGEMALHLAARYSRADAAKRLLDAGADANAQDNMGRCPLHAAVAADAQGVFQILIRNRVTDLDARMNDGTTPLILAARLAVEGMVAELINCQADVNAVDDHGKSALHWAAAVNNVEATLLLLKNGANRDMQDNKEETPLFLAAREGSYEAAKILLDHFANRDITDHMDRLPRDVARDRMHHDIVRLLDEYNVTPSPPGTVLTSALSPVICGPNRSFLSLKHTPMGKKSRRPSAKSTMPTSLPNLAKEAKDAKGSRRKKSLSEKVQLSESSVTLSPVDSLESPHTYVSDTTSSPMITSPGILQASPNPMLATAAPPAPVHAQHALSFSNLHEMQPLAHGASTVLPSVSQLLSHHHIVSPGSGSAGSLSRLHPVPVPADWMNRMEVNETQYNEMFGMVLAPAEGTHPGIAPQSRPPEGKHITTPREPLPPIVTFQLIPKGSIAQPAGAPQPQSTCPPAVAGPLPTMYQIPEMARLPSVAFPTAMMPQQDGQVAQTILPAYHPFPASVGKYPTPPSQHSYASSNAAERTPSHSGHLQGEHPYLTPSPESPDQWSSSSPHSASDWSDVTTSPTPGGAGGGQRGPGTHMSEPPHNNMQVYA

Row | Structure (SMILES) | composite z-score [1] | composite z-score [2] | composite z-score [3] | composite z-score [4] | composite z-score [5] | composite z-score [6] | composite z-score [7] | z-score [8] | composite z-score [9] | composite z-score [10]
1 | COc1ccc(CCNC(=O)[C@@]2(C)c3ccccc3C(=O)N(Cc3cc(C(F)(F)F)cc(C(F)(F)F)c3)[C@H]2c2ccc(CO)cc2)cc1 | 1.42 | 1.35 | 0.383 | -0.27 | -0.57 | 1.73 | 1.3 | -1.62 (inactive) | 0.169 | 1.69
2 | NCCCC[C@@H]1NC(=O)[C@H]2C[C@@H](C(=O)NCc3ccc(F)cc3)[C@@H](c3ccc(O)cc3)N2C1=O | 1.85 | 0.0239 | 0.113 | 0.492 | 0.531 | 2.12 | 1.3 | 5.15 (inactive) | 1.75 | 0.0947
3 | O=C1N(CCS(=O)(=O)c2ccccc2)c2ccccc2[C@@H]2OC(c3ccc(OCCCO)cc3)=N[C@]12CCS(=O)(=O)c1ccccc1 | 0.359 | 0.145 | 0.0069 | 0.291 | 1.44 | 0.195 | 1.28 | -3.3 (inactive) | 0.855 | 0.0053
4 | O=C1C2C=CC(C(O)c3cccs3)N(Nc3ccccc3)C2C(=O)N1c1ccccc1 (stereo not given) | 0.629 | -0.0855 | -0.0459 | 0.0873 | 0.878 | 0.97 | 0.964 | -1.49 (inactive) | 0.35 | -0.0237
5 | CC(C)c1ccc(NN2C(C(O)C(C)C)C=CC3C(=O)N(c4ccccc4)C(=O)C32)cc1 (stereo not given) | 0.733 | 0.237 | 0.225 | 0.707 | 1.55 | 1.92 | 1.31 | -0.0025 (inactive) | 1.3 | -0.208
6 | CCCCN1CC=CC23O[C@@H]4C=CCOC(=O)[C@@H]4[C@H]2C(=O)N(C(CO)C(C)C)[C@@H]3C1=O (stereo not given in full) | 0.0186 | -0.438 | -0.124 | -0.275 | -0.758 | -0.397 | -0.0125 | 0.353 (inactive) | -0.288 | -0.13
7 | CCN(CC)c1ccc(N2CC=CC34O[C@@H]5C=CCOC(=O)[C@@H]5[C@H]3C(=O)N(CCCO)[C@@H]4C2=O)cc1 (stereo not given in full) | 0.515 | 0.15 | -0.062 | -0.679 | -1.04 | 0.986 | 0.391 | 0.275 (inactive) | -0.504 | 0.0881
8 | CCCCC(=C=CC[C@@H](O)c1ccc(OCCO)cc1)C[C@@H](O)c1ccccn1 | -0.0136 | 1.23 | -0.0473 | 0.314 | 0.0751 | 0.0517 | 1.15 | -0.838 (inactive) | 0.111 | 0.16
9 | CCOC(=O)C1=CC[C@@H](c2ccccc2Cl)N(S(=O)(=O)c2ccc(C)cc2)[C@H]1c1cccc(OC)c1 | -0.329 | 0.0632 | -0.0276 | 0.317 | 0.408 | 0.0948 | 0.971 | -0.38 (inactive) | 0.289 | 0.0139
10 | O=C(NCCO)C1=C[C@H](Oc2ccccc2I)[C@@H](O)[C@H](NCc2ccc(F)cc2)C1 | 0.175 | 0.917 | -0.145 | 1.38 | -0.627 | -0.835 | -1.68 | -0.766 (inactive) | -0.459 | 0.0722
11 | COCCOC(=O)N1C(=O)[C@@]2(c3cc(C#CC4(O)CCCCCC4)ccc31)[C@H](C(=O)N1CCc3cc(OC)c(OC)cc3C1)[C@H]1C(=O)O[C@H](c3ccccc3)[C@H](c3ccccc3)N1[C@@H]2c1ccc(O)cc1 | -0.277 | 2.26 | -0.01 | 0.68 | 1.51 | 0.156 | 1.16 | -0.877 (inactive) | 0.101 | -0.0618
12 | COCCOC(=O)N1C(=O)[C@@]2(c3cc(C#CC4=CCCCC4)ccc31)[C@H](c1ccccc1OCCO)N1[C@H](c3ccccc3)[C@H](c3ccccc3)OC(=O)[C@H]1[C@@H]2C(N)=O | -0.42 | 0.599 | 0 | 0.525 | 0.931 | -0.253 | 1.05 | -0.89 (inactive) | 0.366 | -0.217
13 | CCCC[C@H]1OB(O)C[C@H]2C1=C(COC)C[C@H]1C(=O)C=CC(=O)[C@H]12 | -0.54 | 0.007 | -0.0582 | 0.183 | 0.861 | -0.279 | -0.0265 | 0.254 (inactive) | 0.534 | 0.206
14 | C=CCOC(=O)[C@H]1[C@@H]2C(=O)O[C@@H](c3ccccc3)[C@@H](c3ccccc3)N2[C@@H](c2ccc(OCCOC(=O)[C@@H]3C[C@@H]4C(=O)N[C@@H](Cc5ccccc5)C(=O)N4[C@@H]3c3ccc(O)cc3)cc2)[C@]12C(=O)Nc1ccccc12 | -0.372 | 0.268 | -0.0713 | 0.278 | 0.217 | 0.403 | 1.21 | 0.503 (inactive) | -0.121 | -0.0645
15 | CN(C)C(=O)[C@@]1(CCS(=O)(=O)c2ccccc2)N=C(c2ccc(OCCCO)cc2)O[C@H]1c1ccccc1N=[N+]=[N-] | -0.35 | 0.259 | 0.167 | 0.792 | 1.32 | 1.55 | 0.551 | 0.401 (inactive) | 1.49 | -0.0994
16 | COc1cc2c(cc1O)C(c1ccc(CN3CCCC3)cc1)N(Cc1cccc(OC(F)(F)F)c1)CC2 (stereo not given) | 0.254 | 0.956 | -0.0568 | 0.0247 | 0.473 | 1.56 | 1.27 | -0.232 (inactive) | 0.155 | -0.0317
17 | CN(C)CCCCNC(=O)[C@H]1C[C@H]2C(=O)NCC(=O)N2[C@H]1c1cccc(OCCO)c1 | -0.295 | -0.0314 | -0.155 | -0.224 | -0.342 | 0.401 | 1.19 | 0.836 (inactive) | -0.324 | -0.485
18 | CN(C)CCCNC(=O)[C@@H]1c2ccccc2C(=O)N(C2Cc3ccccc3C2)[C@H]1c1ccc(CO)cc1 | 0.158 | 0.345 | -0.0566 | -0.273 | 0.175 | 0.618 | 0.849 | -1.3 (inactive) | 0.178 | -0.151
19 | C=C(COC)/C(=C/C[C@H](OC(=O)c1ccncc1)c1cccc(OCCO)c1)c1cnc2ccccc2c1 | -0.125 | 0.544 | -0.103 | 0.427 | 1.41 | 1.3 | 1.28 | 2.63 (inactive) | 0.841 | -0.134
20 | COC(=O)[C@@]1(Cc2ccc(F)cc2)[C@H]2c3cc(C(=O)N(C)C)n(CCN4CCOCC4)c3C[C@H]2CN1C(=O)c1ccccc1 | 0.59 | -0.141 | 0.0141 | 0.58 | 1.63 | 1.51 | 0.654 | 1.56 (inactive) | 0.416 | 0.664
21 | CCOC(=O)C1=CC[C@@H](c2ccccc2)N(S(=O)(=O)C[Si](C)(C)C)[C@H]1c1ccccc1 | -0.267 | 0.505 | -0.0181 | 0.389 | 1.25 | 0.652 | 0.924 | -2.47 (inactive) | 1.25 | -0.123
22 | C[N+](C)(C)CCCCCCNC(=O)[C@@H]1C[C@@H]2C(=O)N[C@@H](Cc3ccccc3)C(=O)N2[C@@H]1c1ccc(O)cc1 | -0.283 | 1.18 | -0.0138 | 0.33 | 0.581 | 1.73 | 1.03 | 2.56 (inactive) | 0.957 | 0.0373
23 | CC(C)C[C@@H]1NC(=O)[C@@]23C(=O)N[C@@H](Cc4ccccc4)C2[C@H](C)[C@@]2(C)O[C@H]2C3/C=C/C/C=C\CNC(=O)[C@@H](CC(C)C)NC1=O (stereo not given in full) | -0.47 | -0.0387 | -0.0878 | 0.159 | 0.416 | 0.345 | 0.97 | 2.49 (inactive) | 0.355 | -0.206
24 | CN1C(=O)[C@]2(CCC(=O)OC(C)(C)C)N=C(c3ccc(OCCCO)cc3)O[C@@H]2c2ccccc21 | 0.229 | 0.326 | 0.0458 | 0.182 | 0.428 | 1.8 | 1.35 | 0.518 (inactive) | 0.898 | 0.21
25 | CO[C@H]1O[C@H](CO)[C@@H](OC(=O)Nc2ccc(C(F)(F)F)cc2)[C@H](OC(=O)Nc2ccccc2-c2ccccc2)[C@H]1OC(=O)Nc1ccccc1-c1ccccc1 | -0.288 | 1.16 | 0.0276 | 0.988 | 1.04 | 0.802 | 1.36 | 2.53 (inactive) | 0.997 | -0.0645
26 | CN(C)CCCC[C@@H]1NC(=O)[C@@H]2C[C@H](C(=O)NCCCCCCNC(=O)CS)[C@H](c3cccc(OCCO)c3)N2C1=O | 0.0594 | 0.353 | -0.0621 | 0.628 | -0.453 | 0.67 | 0.838 | -0.786 (inactive) | 0.123 | 0.0373
27 | C=CCC(OC(C)=O)[C@@H]1[C@@H](N(Cc2cccc3ccccc23)C(=O)c2ccc(-c3ccccc3)cc2)c2cc(OCCCO)ccc2N1C(=O)c1ccc2ccccc2n1 (stereo not given in full) | -0.093 | 0.116 | -0.0158 | 0.0632 | 0.285 | 0.298 | 0.037 | -0.612 (inactive) | 0.386 | 0.28
28 | CCOC(=O)C[C@H]1[C@H](OC(=O)c2ccc(-c3ccccc3)cc2)[C@@H](NC(=O)CC(C)C)c2cc(OCCCO)ccc2N1C(=O)Cc1ccc(OC)cc1 | 0.0706 | 0.445 | -0.0131 | 0.135 | 0.119 | 0.828 | -0.023 | -0.33 (inactive) | 0.367 | 0.77
29 | CCCC[C@@H]1C[C@H]1[C@@H](NC(=O)c1ccc(C(F)(F)F)cc1)c1ccc(C(=O)OC)cc1 | 1.54 | 2.4 | 0.589 | 0.769 | 0.587 | 0.311 | 0.0521 | -2.69 (inactive) | 0.568 | 2.46
30 | COCCCNC(=O)[C@@H]1c2ccccc2C(=O)N(Cc2cc(C(F)(F)F)cc(C(F)(F)F)c2)[C@H]1c1ccc(CO)cc1 | -0.468 | 0.668 | -0.182 | -0.568 | -0.0254 | 0.686 | 0.887 | 0.309 (inactive) | 1.49 | -0.34
